# HT1080-NT tox – kills 2HG-producing HT-1080-NT fibrosarcoma cells. HT-1080-NT fibrosarcoma viability, CellTiter-Glo ATP luminescence, 48 h. Potency, µM (top dose mostly 46.1 µM), for the others: top-dose activity, negative = less viability, usual class: cytotoxic. 360,000 compounds, 1.6% hits;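 note: NT is the 2HG producing partner of a matched IDH1 knockdown line; potency is the fitted concentration of half-maximal effect; 0% = DMSO-treated cells and -100% = media-only wells without cells; nearly all actives have a fitted effect of over 55% in size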
#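 Fibrosarcoma NT cells, 750 per well in 5% FBS RPMI, were exposed to compound for 48 hours. Viability: CellTiter-Glo luminescence.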
# IL1B secr inh – inhibitors of inflammasome signaling (IL-1 beta secretion); 360,000 compounds, 4.7% hits; THP-1 LPS/ATP IL-1B secretion, AlphaLISA, 16 h; stronger effect = lower value; activity change, % at 57.5 µM; AID 743279; in the data active = activity change below about -50%; inconclusive = mostly about -30% to -49%
#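 THP-1 cells pretreated 1 hr with compounds (up to 57.5 uM final), then stimulated with LPS (250 ng/mL final) plus ATP (1.25 mM final); secreted IL-1B measured by AlphaLISA after 16 hr, decreased signal indicating inhibition.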
# HT1080 IDH1KD tx – HT-1080 IDH1 knockdown cell toxicity (counter line); HT-1080 IDH1 knockdown viability, ATP luminescence, 48 h; Potency, µM (top dose mostly 46.1 µM), for inactives: at the highest dose activity, negative = toxicity, hits mostly cytotoxic; 360,000 compounds, 2% hits;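 note: potency is the fitted concentration of half-maximal effect; 0% = DMSO wells and -100% = cell-free medium wells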
#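 HT-1080-IDH1KD cells (IDH1 knocked down), 750/well in RPMI with 5% FBS, treated with compound 48 h at 37 degrees C. Viability by CellTiter-Glo luminescence, normalised to DMSO and no-cell wells; concentration-response curves classed.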
# KB-3-1 cytotox – kills parental KB-3-1 adenocarcinoma cells; KB-3-1 viability, CellTiter-Glo ATP luminescence, 72 h; Potency, µM (top dose mostly 46.1 µM), actives largely listed as cytotoxic; 400,000 compounds, 1.4% hits; note: potency is the fitted concentration of half-maximal effect; nearly all actives have a fitted effect of over 60% in size
#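 Multi-concentration cytotoxicity screen in KB-3-1 cells grown in DMEM lacking phenol red with 10% FBS. After 72 h at 37 °C with compound, ATP-dependent luminescence was recorded.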
# KB-V1 MDR tox – KB-V1 MDR subline cytotoxicity; AID 1347076; Potency, µM (top dose mostly 46.1 µM), actives largely listed as cytotoxic; KB-V1 MDR cells viability, CellTiter-Glo, 72 h; 400,000 compounds, 3.4% hits; note: potency is the fitted concentration of half-maximal effect; nearly all actives have a fitted effect of over 60% in size
#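 Luminescent ATP read-out (CellTiter-Glo, 10 min) measures survival of drug-selected KB-V1 MDR cells after 72 h, 37 degrees C compound exposure. Medium: phenol-red-free DMEM, 10% FBS. Values from fitted concentration-response curves.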
# Active calls of the source: *; i = inactive; ? = inconclusive; . = no result shown; ! = a repeat was not active. An excerpt weighted towards active compounds, which were near 8.8% of everything screened. Unless noted, calls come from the whole dose curve; as a rule, active = well fitted curve in the direction sought with a large enough effect; inconclusive = small, poorly fitted or top-dose-only effect, or another doubt; inactive = no such curve, though single readings can be large; an effect the other way counts as inactive or inconclusive. Unless noted, % is set by controls: 0 for no effect and ±100 for the full control effect.
SMILES,HT1080-NT tox,IL1B secr inh,HT1080 IDH1KD tx,KB-3-1 cytotox,KB-V1 MDR tox
O=c1oc(-c2ccccc2)cc(Cl)c1Cl,16.4µM*,-99.5*,9.2µM*,?,?
Cc1ccc(NC(=O)c2sc(Cl)nc2C)c(C)c1,13.9%,-65.0*,14.5%,i,i
CC(=O)Oc1ccc(Cl)cc1CN(C(C)=O)C1CCCCC1,-22.6%,?,-15.3%,i,i
COc1ccc(CNC(=O)c2cccc3c(-c4cccc(C(N)=O)c4)coc23)cc1OC,?,52.1,5.8µM*,?,?
COc1ccc(N/C=C(\C#N)c2nc3ccccc3n2C)c(OC)c1,-11.7%,-9.4,-8.2%,i,20.6µM*
CCN1CCN(Cc2c(O)ccc3cc(-c4ccc(OC)cc4)c(=O)oc23)CC1,.,.,.,i,i
COc1cccc(NC(CNS(=O)(=O)c2ccc(Cl)cc2)c2ccccc2)c1 (stereo not drawn),.,.,.,18.4µM*,i
CC(C)c1ccc2oc(-c3cc(NC(=O)c4cccnc4)ccc3Cl)nc2c1,.,.,.,i,i
CCOC(=O)N1C2=NC(C(=O)OC)=C(C(=O)OC)[C@@H]3N(C)c4ccc(OC)cc4[C@]23C[C@H]1C(=O)OC,3.3%,5.4,4.2%,i,i
COc1ccc(S(=O)(=O)N2CCC(C(=O)NCCC(=O)NCc3ccccc3OC)CC2)cc1,-4.0%,4.3,-0.7%,i,?
OC(CNC1CCCc2ccccc21)COc1c(Cl)cccc1Cl (stereo not drawn),-20.2%,-101.1*,?,i,i
O=C(O)CCCN1C(=O)/C(=C\C(Cl)=C\c2ccccc2)SC1=S,?,-95.4*,?,?,?
CCCSc1cc(NCCOC(C)=O)c([N+](=O)[O-])c2nonc12,-7.6%,13.8,-4.5%,i,i
CC(=O)N1CCc2cc(Br)cc(S(=O)(=O)N3CCN(c4cc(C)ccc4C)CC3)c21,.,.,.,i,i
O=C(CCCOc1ccccc1)Nc1cccc(S(=O)(=O)N2CCCCC2)c1,-0.4%,-8.7,0.0%,i,i
CN1/C(=C\C(=O)C[n+]2ccc3ccccc3c2)C(C)(C)c2ccccc21,?,-52.9*,?,?,i
CCOC(=O)/C(=N/Nc1ccccc1)c1csc(Nc2ccccc2)n1,?,-1.0,?,i,?
CCN1CCN(c2sc(S(=O)(=O)CC)nc2S(=O)(=O)c2ccc(Cl)cc2)CC1,-1.8%,-65.7*,-11.9%,i,?
O=C(NC1CCCCC1)c1c(O)nc2sccn2c1=O,-28.0%,18.9,-12.1%,?,?
COc1ccc(-c2csc(NC(=O)CCNC(=O)c3ccco3)n2)cc1,0.7%,14.2,-1.0%,i,i
CN1/C(=C\C(=O)c2ccco2)C(C)(C)c2ccccc21,?,?,10µM*,20.6µM*,?
CCOC(=O)c1c(CSCc2ccccc2)oc2ccc(O)c(CN(C)C)c12,20.6µM*,-82.2*,18.4µM*,?,?
CCC(CC)c1nnc(NC(=O)c2ccc([N+](=O)[O-])cc2)s1,12.2%,0.1,23.8%,i,20.6µM*
COC(=O)c1cnc(Nc2nc(CN)cs2)nc1C(F)(F)F,21.2%,-9.8,17.2%,i,i
CN(C)c1ccc(/C=C/c2c(F)cnc3ccccc23)cc1,.,.,.,9.2µM*,?
SMILES,HT1080-NT tox,IL1B secr inh,HT1080 IDH1KD tx,KB-3-1 cytotox,KB-V1 MDR tox
Cc1nnc(SCC2=C(C(=O)O)N3C(=O)C(NC(=O)C(C)n4nc(C(F)(F)F)cc4C)C3SC2)s1 (stereo not drawn),14.5%,26.3,23.2%,i,i
O=C(NC1CCCc2ccccc21)c1n[nH]c(=O)c2ccccc12 (stereo not drawn),?,-7.6,9.2µM*,i,?
O=C(NCCOCCn1c(=O)oc2ccccc21)Nc1cccc(Cl)c1,.,.,.,i,i
c1ccc(CNc2c(-c3cccc(SC4CCCCC4)c3)nc3ccccn23)cc1,?,-28.4,?,i,i
COc1ccc(-c2nnc3sc(-c4cccs4)nn23)cc1OC,7.5%,-52.4*,8.6%,i,i
C=CC[C@@H](CC(=O)OC(C)(C)C)C(=O)OC[C@@H]1CCCN1C(=O)[C@@H](CC=C)CC(=O)N(CCO)Cc1ccccc1,-3.9%,-54.5*,?,i,i
C=CCOC(=O)C1=C(C)NC(SC)=C(C#N)C1c1ccc(OCC)cc1 (stereo not drawn),?,-75.0*!,?,i,?
CC(O)CNc1nc2ccccc2n1CC(=O)N1CCN(Cc2ccccc2)CC1 (stereo not drawn),-0.9%,-23.5,-3.4%,i,?
CC(C1CCN(Cc2cn(C)nc2-c2cccc(Cl)c2)CC1)N1CCOCC1 (stereo not drawn),-0.1%,-13.7,1.3%,i,i
O=C(NC(=C(Cl)Cl)S(=O)(=O)c1ccc(Cl)cc1)c1ccccc1,?,-92.9*,?,i,?
COc1ccccc1NC(=O)Cn1nnc(-c2ccccc2NS(=O)(=O)c2ccccc2)n1,-5.5%,4.3,-16.3%,?,5.8µM*
Cc1ccc(NC(=O)CN(C)S(=O)(=O)c2cccs2)cc1F,-12.6%,-6.3,-10.6%,?,14.6µM*
CCc1ccc(CN2CCCC(CNS(=O)(=O)c3ccc(OC)cc3)C2)cc1 (stereo not drawn),-32.2%,-94.3*,-29.8%,i,?
NC(=O)N/N=C/c1c(Sc2nnnn2-c2ccccc2)nc2ccccn2c1=O,24.6%,-67.9*,-5.8%,?,i
Cc1ccccc1-c1cnc(C(O)c2ccc(Cl)c(F)c2)[nH]1 (stereo not drawn),-20.4%,-62.4*,-15.0%,i,i
Cc1sc(NC(=O)CSC2=NCCS2)nc1-c1ccccc1,13.6%,-97.3*,-1.5%,i,i
Cc1ccc(CNC(=O)CCCCCn2c(=O)c3sccc3n(CC(=O)C(C)(C)C)c2=O)cc1,.,.,.,i,i
O=C(N/N=C/c1cc([N+](=O)[O-])ccc1O)NC12CC3CC(CC(C3)C1)C2,-20.9%,27.0,-21.3%,i,i
